In publication PMC5540273 (PLoS ONE, 2017):

Assays:
Settings in all cases: concentration: 1 μM, replicates: in singlicate; n = 1
[1] = tested on: CDK4-cyclinD1
[2] = tested on: CDK4-cyclinD3
[3] = tested on: CDK4
[4] = tested on: CDK5
[5] = tested on: CDK7
[6] = tested on: CDK8
[7] = tested on: CDK9
[8] = tested on: CDKL1
[9] = tested on: CDKL2
[10] = tested on: CDKL3
[11] = tested on: CDKL5
[12] = tested on: CHEK1
[13] = tested on: CHEK2
[14] = tested on: CIT
[15] = tested on: CLK1
[16] = tested on: CLK2
[17] = tested on: CLK3
[18] = tested on: CLK4
[19] = tested on: CSF1R-autoinhibited
[20] = tested on: CSF1R
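Also: KINOMEscan kinase panel screen.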

SMILES	%Inh [1] [%]	%Inh [2] [%]	%Inh [3] [%]	%Inh [4] [%]	%Inh [5] [%]	%Inh [6] [%]	%Inh [7] [%]	%Inh [8] [%]	%Inh [9] [%]	%Inh [10] [%]	%Inh [11] [%]	%Inh [12] [%]	%Inh [13] [%]	%Inh [14] [%]	%Inh [15] [%]	%Inh [16] [%]	%Inh [17] [%]	%Inh [18] [%]	%Inh [19] [%]	%Inh [20] [%]
CS(=O)(=O)CCNCc1nc(-c2ccc3ncnc(Nc4ccc5c(cnn5Cc5ccccc5)c4)c3c2)cs1.Cl.Cl [GW569716]	41	0	39	18	0	41	0	0	11	100	14	0	57	34	24	0	1	5	39	0
CCCCc1nn2ncccc2c1-c1ccnc(NC2CC2)n1 [GW684374]	0	12	21	0	0	0	0	0	15	0	0	0	3	25	40	26	90.7	0	0	7
CS(=O)(=O)CCNCc1nc(-c2ccc3ncnc(Nc4ccc(OCc5ccccc5)c(Cl)c4)c3c2)cs1.Cl [GW582764]	45	0	38	0	0	47	0	9	18	0	0	100	30	38	22	0	0	6	48	3
Cn1cnc2c(N)ncnc21 [SKF-97623]	19	0	25	0	0	46	0	91.1	48	0	0	0	24	1	6	0	2	0	41	0
CCn1c(-c2ccccc2)nc2cnccc21 [SB-733416]	0	6	3	0	0	0	0	0	9	0	4	29	0	23	17	0	0	3	0	13
Cc1ccccc1-c1cc(-c2c[nH]nc2-c2ccccn2)ccn1 [GW680061]	0	0	0	0	0	23	0	0	10	0	0	85	4	24	15	0	0	15	10	3
O=C(Nc1n[nH]c2nc(-c3cccs3)c(Br)cc12)C1CC1 [SB-735297]	0	0	0	0	16	0	0	34	96.4	0	0	0	0	0	11	0	0	0	0	0
Nc1cccc(-c2ccc3c(N)n[nH]c3c2)n1 [GSK2192730]	0	0	0	0	92.8	0	16	0	13	0	4	0	13	17	28	18	0	0	0	14
Cc1ccc(NC(=O)Nc2ccc(Cl)c(C(F)(F)F)c2)cc1-c1ccc(C(=O)Nc2ccncc2)cc1 [GSK1398470]	0	0	0	0	0	36	0	86	34	0	6	0	0	90.6	14	3	0	24	0	30
COc1nccc(-c2c(-c3ccc(F)cc3)ncn2CCCN2CCOCC2)n1 [SB-282852]	44	15	100	0	27	55	0	31	36	0	0	0	0	17	73	0	0	5	41	0
FC(F)(F)c1ccccc1-c1cc(-c2c[nH]nc2-c2ccccn2)ccn1 [GW679396]	17	0	32	0	0	9	4	0	6	0	0	99.9	0	41	8	1	0	21	0	0
